# Results as given in paper PMC7862700, “An all-to-all approach to the identification of sequence-specific readers for epigenetic DNA modifications on cytosine”.
# What was measured:
# Experiment in all cases: DAPPL (digital affinity profiling via proximity ligation, sequencing); 10 mM Tris-HCl pH 7.5, 50 mM NaCl, 1 mM DTT, 4% glycerol, room temperature, 30 min; GST-TFs on glutathione beads, 16-mer random dsDNA library, 0.1% formaldehyde crosslink after washing; high values mean tight binding
# FLI1 = target: T1, FLI1 (Homo sapiens, UniProt Q01543 1-452); settings: protein: recombinant; tags: N-terminal GST; dsDNA, one strand shown
# T1 sequence: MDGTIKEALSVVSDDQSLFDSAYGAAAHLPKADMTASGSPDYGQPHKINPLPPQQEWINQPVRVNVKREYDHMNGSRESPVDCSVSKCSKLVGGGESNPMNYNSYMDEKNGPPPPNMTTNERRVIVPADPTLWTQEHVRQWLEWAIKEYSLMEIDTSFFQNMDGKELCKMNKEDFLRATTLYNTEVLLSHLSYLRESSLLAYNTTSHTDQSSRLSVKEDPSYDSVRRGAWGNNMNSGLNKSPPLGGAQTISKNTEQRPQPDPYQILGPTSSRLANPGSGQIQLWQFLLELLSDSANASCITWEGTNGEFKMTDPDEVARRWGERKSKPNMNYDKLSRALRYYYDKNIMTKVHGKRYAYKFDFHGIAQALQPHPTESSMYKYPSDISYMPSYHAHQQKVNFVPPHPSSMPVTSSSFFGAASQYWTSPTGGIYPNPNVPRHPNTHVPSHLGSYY
# In short: (§1)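 A tag-only sample was pooled with DNA-barcoded human transcription factors that had been expressed in yeast as GST fusions and captured on glutathione beads. The pools were incubated for 30 min at room temperature with 200 nmole of a random double-stranded 16-mer DNA library in Tris/NaCl/DTT/glycerol buffer, then washed, crosslinked with 0.1% formaldehyde, proximity-ligated (BsaI/T4 ligase, 1 h, 37 °C), PCR-amplified and sequenced on an Illumina NextSeq500. Binding signal is each hexamer's read frequency for a factor divided by its frequency for the tag-only sample.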
# ELK1 = target: T2, ELK1 (Homo sapiens, UniProt P19419 1-428); settings: protein: recombinant; tags: N-terminal GST; dsDNA, one strand shown
# T2 sequence: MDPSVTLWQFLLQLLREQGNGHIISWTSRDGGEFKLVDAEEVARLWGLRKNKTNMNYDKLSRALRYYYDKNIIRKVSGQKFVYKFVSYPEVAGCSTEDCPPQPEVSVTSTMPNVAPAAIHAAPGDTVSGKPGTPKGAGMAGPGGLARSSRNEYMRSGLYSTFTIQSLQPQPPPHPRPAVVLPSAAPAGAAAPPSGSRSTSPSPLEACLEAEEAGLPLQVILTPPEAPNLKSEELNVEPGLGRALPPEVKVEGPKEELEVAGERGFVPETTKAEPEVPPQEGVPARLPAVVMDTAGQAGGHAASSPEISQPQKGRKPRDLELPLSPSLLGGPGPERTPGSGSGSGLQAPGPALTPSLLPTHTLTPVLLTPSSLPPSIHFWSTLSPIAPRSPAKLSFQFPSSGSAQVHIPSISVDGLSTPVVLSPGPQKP
# In short: as §1
# GABPA = target: T3, GABPA (Homo sapiens, UniProt Q06546 1-454); settings: protein: recombinant; tags: N-terminal GST; dsDNA, one strand shown
# T3 sequence: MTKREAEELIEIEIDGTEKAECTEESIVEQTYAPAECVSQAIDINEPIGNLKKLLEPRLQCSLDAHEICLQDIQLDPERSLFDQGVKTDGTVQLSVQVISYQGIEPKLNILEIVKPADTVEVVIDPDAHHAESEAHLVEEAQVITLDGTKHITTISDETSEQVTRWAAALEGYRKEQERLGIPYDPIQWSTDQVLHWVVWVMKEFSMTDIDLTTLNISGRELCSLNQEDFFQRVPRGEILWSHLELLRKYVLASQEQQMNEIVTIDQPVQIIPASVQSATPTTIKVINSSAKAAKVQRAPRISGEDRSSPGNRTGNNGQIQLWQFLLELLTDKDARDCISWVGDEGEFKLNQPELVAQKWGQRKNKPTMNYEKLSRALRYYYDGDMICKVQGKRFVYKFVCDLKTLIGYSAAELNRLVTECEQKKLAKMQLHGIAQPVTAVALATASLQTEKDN
# In short: as §1
# ERG = target: T4, ERG (Homo sapiens, UniProt P11308 1-479); settings: protein: recombinant; tags: N-terminal GST; dsDNA, one strand shown
# T4 sequence: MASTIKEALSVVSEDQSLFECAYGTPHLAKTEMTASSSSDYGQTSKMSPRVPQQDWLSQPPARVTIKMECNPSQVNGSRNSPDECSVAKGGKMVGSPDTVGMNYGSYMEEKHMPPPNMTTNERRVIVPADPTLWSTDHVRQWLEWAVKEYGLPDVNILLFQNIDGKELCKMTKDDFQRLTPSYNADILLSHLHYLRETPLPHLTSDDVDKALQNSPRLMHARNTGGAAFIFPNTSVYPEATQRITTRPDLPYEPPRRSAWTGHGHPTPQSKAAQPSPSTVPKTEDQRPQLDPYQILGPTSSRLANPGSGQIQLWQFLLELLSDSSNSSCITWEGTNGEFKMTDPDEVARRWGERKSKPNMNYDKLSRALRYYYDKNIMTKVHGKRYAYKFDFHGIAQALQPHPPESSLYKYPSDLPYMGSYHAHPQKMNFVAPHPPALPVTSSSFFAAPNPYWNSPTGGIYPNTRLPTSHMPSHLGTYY
# In short: as §1
# ELF1 = ELF1 (Homo sapiens, UniProt P32519 1-619); settings: protein: recombinant; tags: N-terminal GST; dsDNA, one strand shown
# ELF1, sequence (P32519 whole entry): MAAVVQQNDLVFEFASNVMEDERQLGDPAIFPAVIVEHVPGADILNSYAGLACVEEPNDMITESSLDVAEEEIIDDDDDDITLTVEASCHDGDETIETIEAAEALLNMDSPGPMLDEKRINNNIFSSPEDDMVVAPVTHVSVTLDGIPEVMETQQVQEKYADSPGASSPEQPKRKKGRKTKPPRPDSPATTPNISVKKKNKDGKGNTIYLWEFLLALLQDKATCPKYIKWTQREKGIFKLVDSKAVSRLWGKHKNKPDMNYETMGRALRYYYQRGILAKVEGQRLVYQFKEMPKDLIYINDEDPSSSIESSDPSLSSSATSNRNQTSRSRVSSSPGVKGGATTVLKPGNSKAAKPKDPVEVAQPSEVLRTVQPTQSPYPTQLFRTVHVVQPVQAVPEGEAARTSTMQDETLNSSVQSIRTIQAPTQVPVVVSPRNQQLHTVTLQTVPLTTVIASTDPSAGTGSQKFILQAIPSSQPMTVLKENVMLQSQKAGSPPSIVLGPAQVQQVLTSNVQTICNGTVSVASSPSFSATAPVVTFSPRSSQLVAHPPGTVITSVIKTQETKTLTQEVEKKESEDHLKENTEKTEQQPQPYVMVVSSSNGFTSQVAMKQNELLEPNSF
# In short: as §1
# EHF = target: T5, EHF (Homo sapiens, UniProt Q9NZC4 1-300); settings: protein: recombinant; tags: N-terminal GST; dsDNA, one strand shown
# T5 sequence: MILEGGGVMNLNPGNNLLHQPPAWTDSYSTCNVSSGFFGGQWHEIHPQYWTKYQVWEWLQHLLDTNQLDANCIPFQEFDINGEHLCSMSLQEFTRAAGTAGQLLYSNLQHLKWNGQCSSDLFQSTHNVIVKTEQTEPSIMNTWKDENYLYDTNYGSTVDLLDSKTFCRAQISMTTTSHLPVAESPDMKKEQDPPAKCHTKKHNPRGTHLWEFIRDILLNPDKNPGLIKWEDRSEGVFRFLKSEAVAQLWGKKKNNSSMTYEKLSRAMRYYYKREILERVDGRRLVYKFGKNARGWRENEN
# In short: as §1
# SPI1 = SPI1 (Homo sapiens, UniProt P17947 1-270); settings: protein: recombinant; tags: N-terminal GST; dsDNA, one strand shown
# In short: as §1
# SPIB = SPIB (Homo sapiens, UniProt Q01892 1-262); settings: protein: recombinant; tags: N-terminal GST; dsDNA, one strand shown
# SPIB, sequence (Q01892 whole entry): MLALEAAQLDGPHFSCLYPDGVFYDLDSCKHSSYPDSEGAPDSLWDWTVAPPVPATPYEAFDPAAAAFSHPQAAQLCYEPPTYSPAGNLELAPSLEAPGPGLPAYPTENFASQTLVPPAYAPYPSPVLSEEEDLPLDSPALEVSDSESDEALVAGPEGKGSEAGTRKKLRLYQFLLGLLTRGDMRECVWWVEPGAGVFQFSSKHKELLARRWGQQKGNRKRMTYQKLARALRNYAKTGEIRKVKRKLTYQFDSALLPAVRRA
# In short: as §1
# FEV = target: T6, FEV (Homo sapiens, UniProt Q99581 1-238); settings: protein: recombinant; tags: N-terminal GST; dsDNA, one strand shown
# T6 sequence: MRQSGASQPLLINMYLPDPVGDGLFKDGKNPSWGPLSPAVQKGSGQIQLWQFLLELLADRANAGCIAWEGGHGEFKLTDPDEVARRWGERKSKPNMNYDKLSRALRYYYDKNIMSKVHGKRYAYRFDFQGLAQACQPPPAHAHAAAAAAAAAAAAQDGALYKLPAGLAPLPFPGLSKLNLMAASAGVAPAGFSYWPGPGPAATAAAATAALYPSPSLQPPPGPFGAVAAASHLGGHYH
# In short: as §1
# ETV5 = ETV5 (Homo sapiens, UniProt P41161 1-510); settings: protein: recombinant; tags: N-terminal GST; dsDNA, one strand shown
# ETV5, sequence (P41161 whole entry): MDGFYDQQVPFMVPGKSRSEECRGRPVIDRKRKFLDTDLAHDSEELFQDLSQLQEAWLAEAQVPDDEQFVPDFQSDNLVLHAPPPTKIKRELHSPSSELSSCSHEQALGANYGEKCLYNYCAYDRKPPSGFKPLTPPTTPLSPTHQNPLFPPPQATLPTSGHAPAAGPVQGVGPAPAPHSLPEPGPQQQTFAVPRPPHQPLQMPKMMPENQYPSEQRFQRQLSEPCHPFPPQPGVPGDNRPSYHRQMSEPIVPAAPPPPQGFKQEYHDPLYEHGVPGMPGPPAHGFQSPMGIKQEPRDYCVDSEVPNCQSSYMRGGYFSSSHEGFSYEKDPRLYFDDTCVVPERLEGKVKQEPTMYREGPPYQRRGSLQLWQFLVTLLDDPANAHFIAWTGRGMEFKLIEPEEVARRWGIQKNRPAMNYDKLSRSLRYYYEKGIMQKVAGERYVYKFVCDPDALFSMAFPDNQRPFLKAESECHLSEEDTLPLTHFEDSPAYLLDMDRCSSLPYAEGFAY
# In short: as §1
# HSF1 = HSF1 (Homo sapiens, UniProt Q00613 1-529); settings: protein: recombinant; tags: N-terminal GST; chain copies: 3; dsDNA, one strand shown
# HSF1, sequence (Q00613 whole entry): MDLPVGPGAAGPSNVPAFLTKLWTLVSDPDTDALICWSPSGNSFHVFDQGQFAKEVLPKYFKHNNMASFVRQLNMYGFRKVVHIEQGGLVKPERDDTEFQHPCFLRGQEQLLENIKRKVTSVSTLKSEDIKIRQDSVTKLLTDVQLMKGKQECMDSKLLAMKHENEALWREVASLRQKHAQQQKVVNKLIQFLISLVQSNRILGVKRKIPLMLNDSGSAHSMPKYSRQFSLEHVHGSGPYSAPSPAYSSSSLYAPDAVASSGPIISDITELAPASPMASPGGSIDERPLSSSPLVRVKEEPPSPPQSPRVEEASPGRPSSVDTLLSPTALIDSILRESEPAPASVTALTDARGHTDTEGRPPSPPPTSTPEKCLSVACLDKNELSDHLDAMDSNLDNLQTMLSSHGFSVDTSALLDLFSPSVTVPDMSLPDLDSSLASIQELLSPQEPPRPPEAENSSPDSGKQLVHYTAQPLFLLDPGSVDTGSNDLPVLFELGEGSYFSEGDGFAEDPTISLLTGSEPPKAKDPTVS
# In short: as §1
# SPIC = target: T7, SPIC (Homo sapiens, UniProt Q8N5J4 1-248); settings: protein: recombinant; tags: N-terminal GST; dsDNA, one strand shown
# T7 sequence: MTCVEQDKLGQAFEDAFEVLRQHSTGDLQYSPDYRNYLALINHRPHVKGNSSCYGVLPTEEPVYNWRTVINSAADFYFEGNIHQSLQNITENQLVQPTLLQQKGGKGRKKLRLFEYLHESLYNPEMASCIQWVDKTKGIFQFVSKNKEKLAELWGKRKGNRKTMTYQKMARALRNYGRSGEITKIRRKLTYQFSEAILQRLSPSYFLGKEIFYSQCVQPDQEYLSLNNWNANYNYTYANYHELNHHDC
# In short: as §1
# ELF4 = ELF4 (Homo sapiens, UniProt Q99607 1-663); settings: protein: recombinant; tags: N-terminal GST; dsDNA, one strand shown
# ELF4, sequence (Q99607 whole entry): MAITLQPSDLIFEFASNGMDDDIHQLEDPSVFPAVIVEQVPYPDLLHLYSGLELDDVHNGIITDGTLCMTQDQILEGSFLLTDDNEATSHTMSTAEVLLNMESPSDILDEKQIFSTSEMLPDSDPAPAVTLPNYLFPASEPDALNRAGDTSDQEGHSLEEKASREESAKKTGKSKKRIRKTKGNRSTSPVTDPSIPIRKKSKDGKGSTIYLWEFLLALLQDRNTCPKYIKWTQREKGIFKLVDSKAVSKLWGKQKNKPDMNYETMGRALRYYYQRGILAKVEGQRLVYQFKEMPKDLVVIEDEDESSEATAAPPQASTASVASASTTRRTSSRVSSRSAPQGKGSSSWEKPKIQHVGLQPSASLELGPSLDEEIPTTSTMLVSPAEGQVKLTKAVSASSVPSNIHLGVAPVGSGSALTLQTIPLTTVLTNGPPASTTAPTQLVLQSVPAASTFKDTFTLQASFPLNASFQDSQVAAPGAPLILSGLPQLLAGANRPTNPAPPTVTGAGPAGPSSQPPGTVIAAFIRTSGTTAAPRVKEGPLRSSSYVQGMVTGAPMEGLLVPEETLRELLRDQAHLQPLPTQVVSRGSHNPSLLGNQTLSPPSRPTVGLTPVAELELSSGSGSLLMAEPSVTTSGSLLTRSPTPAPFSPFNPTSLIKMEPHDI
# In short: as §1
# ETV2 = target: T8, ETV2 (Homo sapiens, UniProt O00321 1-342); settings: protein: recombinant; tags: N-terminal GST; dsDNA, one strand shown
# T8 sequence: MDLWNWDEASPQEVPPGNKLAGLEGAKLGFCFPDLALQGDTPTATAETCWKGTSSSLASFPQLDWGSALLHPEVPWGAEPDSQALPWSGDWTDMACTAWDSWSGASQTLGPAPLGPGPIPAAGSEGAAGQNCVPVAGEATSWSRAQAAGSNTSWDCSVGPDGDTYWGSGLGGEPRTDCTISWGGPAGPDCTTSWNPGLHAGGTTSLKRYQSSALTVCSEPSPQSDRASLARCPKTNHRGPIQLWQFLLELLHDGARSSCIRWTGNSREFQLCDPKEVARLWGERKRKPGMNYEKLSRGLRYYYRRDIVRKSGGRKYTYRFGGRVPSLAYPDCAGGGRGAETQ
# In short: as §1
# CRX = CRX (Homo sapiens, UniProt O43186 1-299); settings: protein: recombinant; tags: N-terminal GST; dsDNA, one strand shown
# CRX, sequence (O43186 whole entry): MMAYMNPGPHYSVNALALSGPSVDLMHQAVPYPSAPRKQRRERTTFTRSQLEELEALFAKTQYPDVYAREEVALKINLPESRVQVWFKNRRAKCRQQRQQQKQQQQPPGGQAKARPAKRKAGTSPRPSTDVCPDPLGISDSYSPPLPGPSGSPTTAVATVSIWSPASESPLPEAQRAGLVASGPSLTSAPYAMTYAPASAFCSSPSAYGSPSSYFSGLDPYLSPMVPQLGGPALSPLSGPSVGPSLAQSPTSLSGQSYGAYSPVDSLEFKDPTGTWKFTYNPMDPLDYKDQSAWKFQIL
# In short: as §1
# ETV1 = ETV1 (Homo sapiens, UniProt P50549 1-477); settings: protein: recombinant; tags: N-terminal GST; dsDNA, one strand shown
# ETV1, sequence (P50549 whole entry): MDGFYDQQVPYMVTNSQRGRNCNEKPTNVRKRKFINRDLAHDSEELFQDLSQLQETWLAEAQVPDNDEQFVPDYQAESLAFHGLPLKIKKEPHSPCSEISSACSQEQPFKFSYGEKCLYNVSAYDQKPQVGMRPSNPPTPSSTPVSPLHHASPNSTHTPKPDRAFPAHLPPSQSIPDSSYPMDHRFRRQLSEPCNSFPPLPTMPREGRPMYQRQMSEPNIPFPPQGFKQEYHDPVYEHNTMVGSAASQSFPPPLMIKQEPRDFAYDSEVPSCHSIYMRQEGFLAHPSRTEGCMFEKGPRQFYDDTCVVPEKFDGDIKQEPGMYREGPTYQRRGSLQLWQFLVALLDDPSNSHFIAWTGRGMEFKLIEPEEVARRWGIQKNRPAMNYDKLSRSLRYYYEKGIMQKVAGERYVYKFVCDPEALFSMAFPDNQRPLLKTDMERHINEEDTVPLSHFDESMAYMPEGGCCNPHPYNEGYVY
# In short: as §1
sequence,measurement,setting,value
ATCGTC,binding signal,FLI1,"1.11 fold enrichment (6-mer frequency, TF over GST control)"
same,binding signal,ELK1,"1.17 fold enrichment (6-mer frequency, TF over GST control)"
same,binding signal,GABPA,"1.06 fold enrichment (6-mer frequency, TF over GST control)"
same,binding signal,ERG,"1.03 fold enrichment (6-mer frequency, TF over GST control)"
same,binding signal,ELF1,"1.05 fold enrichment (6-mer frequency, TF over GST control)"
same,binding signal,EHF,"1.1 fold enrichment (6-mer frequency, TF over GST control)"
same,binding signal,SPI1,"1.04 fold enrichment (6-mer frequency, TF over GST control)"
same,binding signal,SPIB,"1.15 fold enrichment (6-mer frequency, TF over GST control)"
same,binding signal,FEV,"1.02 fold enrichment (6-mer frequency, TF over GST control)"
same,binding signal,ETV5,"1.06 fold enrichment (6-mer frequency, TF over GST control)"
same,binding signal,HSF1,"1.06 fold enrichment (6-mer frequency, TF over GST control)"
same,binding signal,SPIC,"1.06 fold enrichment (6-mer frequency, TF over GST control)"
same,binding signal,ELF4,"1.07 fold enrichment (6-mer frequency, TF over GST control)"
same,binding signal,ETV2,"1.02 fold enrichment (6-mer frequency, TF over GST control)"
same,binding signal,CRX,"1.09 fold enrichment (6-mer frequency, TF over GST control)"
same,binding signal,ETV1,"1.14 fold enrichment (6-mer frequency, TF over GST control)"
